# Reference: PubChem BioAssay AID504834 (National Center for Advancing Translational Sciences (NCATS), 2011)
# Out of some 320,000 compounds screened, about 22,000 (6.9%) were called active. Not shown: some 27% with an inconclusive outcome. The sample holds actives, similar compounds and a random draw of the others, so the mix is not that of the screen. Calls come from the whole dose curve; as a rule, active = well fitted inhibition curve with a large enough effect; inconclusive = small, poorly fitted or top-dose-only effect, or another doubt; inactive = no such curve, though single readings can be large or run the other way.
# Experiment: Primary qHTS for delayed death inhibitors of the malarial parasite plastid, 96 hour incubation
# Details: P. falciparum luciferase reporter growth; series mostly up to 28.7 µM; activity change, negative = inhibition: at the top concentration
# Excerpt: The goal of this screen is to discover new antimalarial compounds that act by inhibiting the development of the apicoplast in the malarial parasite Plasmodium falciparum. The biochemical processes that make this organelle essential for erythrocytic stage parasites are not well understood. However, antibiotics such as azithromycin and tetracycline, which target the apicoplast translational machinery, have a potent antimalarial effect.
# We have developed a cell-based assay that measures parasite growth based on the expression of an integrated copy of a firefly luciferase reporter. To detect small molecules that cause this "delayed death" phenotype, erythrocytes infected with the luciferase-expressing parasites were incubated with compounds for either one or two generations, corresponding to 48 and 96 hours, respectively. Compounds that inhibit parasite growth in the second generation, but not the first, should be enriched in antimalarials that target the apicoplast. Growth inhibition is detected by a decrease in luciferase activity.
# Assay Provider: David Fidock and Eric Ekland, Columbia University
# Keywords: NIH Roadmap, MLPCN, MLI, MLSMR, qHTS, NCGC, qHTS, malaria, luciferase, viability
# Four microliters of infected erythrocytes (2% hematocrit, 0.05% parasitemia final concentration) in culture medium were dispensed and the plates incubated for 96 hours at 37 C in 5% CO2. Two microliters of luciferase detection reagent was added and luminescence was detected by a ViewLux (PerkinElmer) reader.
# % is set by controls: 0 for no effect and ±100 for the full control effect; potency is the fitted concentration of half-maximal effect.
SMILES,"activity change, negative = inhibition",Potency
CCOC(=O)c1ccccc1NS(=O)(=O)c1ccc(OC)cc1,15.9% (inactive),
CCn1c(SCC(=O)NC2=NCCS2)nnc1C(C)NC(=O)c1ccccc1F (centres undefined),19.2% (inactive),
Cn1ccc(NC(=O)Nc2ccc(Cl)cc2)n1,61.5% (inactive),
CSc1ccc(Cl)c(C(=O)OCC(=O)N2CCNC2=O)c1,-21.6% (inactive),
COc1cc(OC)c(S(=O)(=O)Nc2ccccc2C(=O)O)cc1S(=O)(=O)Nc1ccccc1C(=O)O,-13.4% (inactive),
CCCN(CCC)c1nc2c(C)cccn2c(=O)c1/C=C1/SC(=S)N(Cc2ccco2)C1=O,,2.08 µM (active)
O=S(=O)(Nc1ccc(Cl)cn1)c1cnc(Cl)c(Br)c1,-15.1% (inactive),
COC(=O)c1ccccc1NC(=O)CSc1nc2c(c(=O)[nH]1)CCC2,60.5% (inactive),
COc1ccc(CNC(=O)CCCn2nc(C)c([N+](=O)[O-])c2C)cc1,35.9% (inactive),
COC(=O)c1ccc(CNC(=O)c2ccc3oc(C(C)C)nc3c2)cc1,18.4% (inactive),
Cc1n[nH]c(C)c1S(=O)(=O)N1CCCC(C(=O)Nc2ccc(Br)cc2)C1 (centres undefined),-16.5% (inactive),
Cc1ccc(-n2ncc3c(=O)[nH]cnc32)c(C)c1,,14.7 µM (active)
OC(c1nc2ccccc2[nH]1)C(O)C(O)C(O)c1nc2ccccc2[nH]1 (centres undefined),30.2% (inactive),
COc1cc(OC)cc(-c2c(-c3ccc(F)cc3)c3cc(-c4ccc5cc[nH]c5c4)ccc3n2C)c1,,5.22 µM (active)
CN(CC(=O)Nc1cccc(F)c1)C(=O)C1CSC2(C)CCC(=O)N12 (centres undefined),20.8% (inactive),
COc1ccc(OCCCC(=O)OC(C)C(=O)Nc2ccccc2[N+](=O)[O-])cc1 (centres undefined),30.3% (inactive),
COc1ccc(C2Nc3ccccc3C(=O)N2c2ccc(F)cc2)cc1Cn1nnc2ccccc21 (centres undefined),,9.28 µM (active)
O=C(c1ccccc1F)N1CCN(S(=O)(=O)c2ccc(Br)cc2)CC1,-20% (inactive),
NC1=NN(c2cccc(C(=O)O)c2)C(=O)C1,,13.1 µM (active)
Cn1nc(-c2ccccc2)c(-c2nc(-c3ccc(Cl)cc3)no2)c1Cl,13.6% (inactive),
Cc1cnc(C(=O)Oc2cccc(Cl)c2Cl)cn1,34.7% (inactive),
O=C(c1ccc(Cl)c(S(=O)(=O)N2CCCCC2)c1)N1CCCCCC1,5.22% (inactive),

SMILES,"activity change, negative = inhibition",Potency
CC1(C)Cc2cccc(OCC(=O)N3CCN(c4ccc([N+](=O)[O-])cc4)CC3)c2O1,,5.22 µM (active)
C=CCc1c(C)nc2cc(-c3ccccc3)[nH]n2c1=O,20.7% (inactive),
Cc1ccc(C(=O)OCC(=O)Nc2ccc(Cl)cn2)cc1S(=O)(=O)N1CCOCC1,3.68% (inactive),
Cc1ccc(CS(=O)(=O)CCC(=O)NCc2ccc(F)cc2)cc1,-0.448% (inactive),
CCOc1ccccc1NC(=O)C1CCC(CNc2c(N3CCOCC3)c(=O)c2=O)CC1 (centres undefined),-10.4% (inactive),
CNS(=O)(=O)c1cccc(C(=O)NC2CCCc3ccccc32)c1 (centres undefined),-8.59% (inactive),
CC(=O)COc1ccc2c(-c3ccccc3)cc(=O)oc2c1,13.2% (inactive),
Cc1ccc(S(=O)(=O)N(C)c2nc3ccccc3n3c(C(C)C)nnc23)cc1,,11.7 µM (active)
O=C(NCCc1ccccc1)C1CCC(Cn2c(=O)c3ccccc3n(Cc3cccnc3)c2=O)CC1 (centres undefined),,6.57 µM (active)
COc1ccc(/C=C/C(=O)Nc2ccc(C)cc2)cc1S(=O)(=O)N1CCOCC1,,11.7 µM (active)
O=C(NCCc1nnc2ccc(SCC(=O)N3CCOCC3)nn12)c1ccccc1,41.2% (inactive),
COc1ccc(CCNC(=O)CN2C(=O)CCSc3ccccc32)c(OC)c1,-12.9% (inactive),
C[C@H](NC(=O)c1ccccc1)C(=O)OCC(=O)c1c[nH]c2ccccc12,22.5% (inactive),
Cc1cc(C)cc(NC(=S)NCCCN2CCOCC2)c1,2.48% (inactive),
CCC(=O)Nc1cc(C(F)(F)F)ccc1N1CCCC1,29.3% (inactive),
CO[C@H]1[C@@H]2C=CO[C@@H](O[C@H]3O[C@@H](CO)[C@H](O)[C@@H](O)[C@@H]3O)[C@@H]2[C@@]2(CO)O[C@@H]12,36.1% (inactive),
CCNC(=S)N(CCN(CC)CC)Cc1cc2cc3c(cc2[nH]c1=O)OCO3,-11.3% (inactive),
O=C(CN1CCN(c2ccccn2)CC1)Nc1ccc(Br)cc1,24.4% (inactive),
CC(C)OCCCNC(=O)c1cc(Sc2ccc(F)cc2)nc2ccccc12,,3.29 µM (active)
Cc1ccc(S(=O)(=O)NCCSC(C)(C)C)cc1,38.2% (inactive),
NS(=O)(=O)c1ccc(NC(=S)NC(=O)c2cccc(Br)c2)cc1,,13.1 µM (active)
CCc1nnc(NC(=O)CSc2nnc(Cc3ccccc3)n2-c2ccc(OC)cc2)s1,39.7% (inactive),

SMILES,"activity change, negative = inhibition",Potency
COc1ccc(S(=O)(=O)N2CCOC2CNC(=O)C(=O)NCc2ccncc2)cc1OC (centres undefined),0.814% (inactive),
CCOC(=O)C1=C(C)NC(=O)N(C(C)=O)C1c1ccc(Cl)cc1 (centres undefined),,4.15 µM (active)
O=C(O)c1ccc(-n2nc(-c3ccccc3)c3ccccc3c2=O)cc1,24.2% (inactive),
COc1cccc(CNC(=O)C(=O)NCCC2CCCCN2S(=O)(=O)c2ccc(C)cc2)c1 (centres undefined),,10.4 µM (active)
CC(=O)c1ccc(N2Cc3ccccc3C2)cc1,15.6% (inactive),
COc1ccc(S(=O)(=O)NCC(=O)NCc2cc(=O)n(C)c(=O)n2C)cc1F,53.1% (inactive),
COc1ccc(N2C(=O)CCC(C(=O)N(C)C3CCCCC3)C2c2ccc(OC)c(OC)c2)cc1 (centres undefined),-2.32% (inactive),
O=C(NCCN1C(=O)S/C(=C\c2cccnc2)C1=O)c1cccc(OC(F)F)c1,-27.2% (inactive),
COc1ccc(C2CC(c3ccc([N+](=O)[O-])cc3)=NN2C(C)=O)cc1 (centres undefined),-93.3% (inactive),
CCN(Cc1ccncc1)C(=O)CCc1ccccc1,,13.1 µM (active)
CC1CCN(CC(=O)c2c[nH]c3ccccc23)CC1,52.6% (inactive),
COc1ccc(N2C(=O)c3ccccc3NC2c2ccc(OC)c(CN3CCOCC3)c2)cc1 (centres undefined),316% (inactive),
COc1ccc(C2CC(=O)NC(=O)C2)cc1,31.5% (inactive),
CC(/C=C/c1ccco1)=N/NC(=O)C1COc2ccccc2O1 (centres undefined),-5.91% (inactive),
N#C/C=C/N1CCN(Cc2ccc3c(c2)OCO3)CC1,23.3% (inactive),
O=C(CNC(=O)Cc1ccccc1)N=Nc1c(O)[nH]c2ccc(Br)cc12,0.113% (inactive),
Cc1ccc(C)c(OCc2cc(C(=O)N3CCN(c4cnccn4)CC3)no2)c1,-41.1% (inactive),
COc1cccc(C(=O)Nc2nnc(S(=O)(=O)N(C)c3ccccc3)s2)c1,3.28% (inactive),
Cc1[nH][nH]c(=O)c1C(c1ccc2c(c1)OCO2)c1c(C)[nH][nH]c1=O,19% (inactive),
CCCCc1ccc(NC(=S)NCCCN2CCOCC2)cc1,-2.79% (inactive),
